Laboratory results taken from PubChem BioAssay AID686978 (National Center for Advancing Translational Sciences (NCATS), 2013).
Among all 420,000 compounds or so, about 64,000 (15%) were called active. Inconclusive results (about 27%) are left out. Calls follow the shape of the dose curve; as a rule, active = well fitted inhibition curve with a large enough effect; inconclusive = small, poorly fitted or top-dose-only effect; inactive = flat fitted curve, though single readings scatter. These entries were drawn from the full list. A call without a number means that no potency is given here.
Potency is read from the fitted curve at half-maximal effect.

Experiment: qHTS for Inhibitors of human tyrosyl-DNA phosphodiesterase 1 (TDP1): qHTS in cells in absence of CPT; also: nearly all actives have a fitted effect of over 55% in size
Details: DT40 Tdp1-/- hTDP1 cells, no CPT, ATP luminescence, 48 h; activity change, negative = growth inhibition: at 46.2 µM (top of the series)
Method in brief: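 Chicken DT40 Tdp1-/- cells complemented with human TDP1, screened without camptothecin (DMSO vehicle only), 400 cells/well. Compounds pin-transferred, cells incubated at 37 °C for at least 48 hr. Growth read as ATP-dependent luminescence (CellTiter-Glo, 30 min at RT).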
For `Cc1[nH]c2ccccc2c1C(=O)COC(=O)C(C)C`, the Potency was “inactive”.
For `Cc1nc(-c2ccc(F)cc2)c(CC(=O)Nc2cccc(S(=O)(=O)N3CCOCC3)c2)s1`, the Potency was “inactive”.
In the case of `CCOC(=O)C1C(=O)NC(N2CCN(c3ccccc3)CC2)=NC1c1ccco1` (centres undefined), the Potency is reported as “inactive”.
With `S=c1[nH]nc(-c2cccs2)n1/N=C/c1cccs1` the Potency was “inactive”.
In the case of `NC(=O)c1ccc(NC(=O)COC(=O)c2ccc([N+](=O)[O-])cc2)cc1`, the Potency is reported as “inactive”.
With `O=C(CCN1C(=O)C2C3C=CC(C3)C2C1=O)Nc1ccccc1F` (centres undefined) the Potency was “inactive”.
For `CC1(C(=O)Nc2cccc3cccnc23)CCN1C(=O)CCC1CCCC1` (centres undefined), the Potency was 16.4 µM (active).
In the case of `CNC(=O)c1ccc(NC(=O)c2cccc(C(F)(F)F)c2)cc1`, the Potency is reported as “inactive”.
For `O=C1CCC(C(=O)N2CCC(O)(c3ccccc3)CC2)CN1CCc1ccccc1` (centres undefined), the Potency was “inactive”.
For `COc1cc(C2C(C(=O)OCCC#N)=C(C)NC3=C2S(=O)(=O)c2ccccc23)cc(OC)c1OC` (centres undefined), the Potency was “inactive”.
For `CN(C)c1ccc(C(CNS(=O)(=O)c2cc(F)ccc2F)N2CCOCC2)cc1` (centres undefined), the Potency was “inactive”.
For `CCOC(=O)CC1C(=O)NCCN1C(=O)COc1ccc(Br)cc1C` (centres undefined), the Potency was “inactive”.
For `COC(=O)/C=C\C(=O)Nc1cccc([N+](=O)[O-])c1`, the Potency was 2.06 µM (active).
With `CC(Sc1nnc(CNC(=O)c2ccccc2F)n1C)C(=O)Nc1nccs1` (centres undefined) the Potency was “inactive”.
With `OCCNCCCCOc1ccccc1F` the Potency was “inactive”.
With `COc1cccc(C(=O)NCCS(=O)(=O)NCC2CCCO2)c1` (centres undefined) the Potency was “inactive”.
For `CC1CC(C)CN(CCCNC(=O)Cn2ncc3c([nH]c4ccccc43)c2=O)C1` (centres undefined), the Potency was “inactive”.
With `CSc1ccc(/C=N/NC(=O)c2cccc(Cl)c2)cc1` the Potency was “inactive”.
With `CCOc1ccc(S(=O)(=O)N2CCCCC2)cc1NC(=O)CN1CCCC1c1cccs1` (centres undefined) the Potency was 2.06 µM (active).
With `Cn1cc(CCC(=O)N2CCCC(C(=O)c3ccc(C(C)(C)C)cc3)C2)cn1` (centres undefined) the Potency was 20.6 µM (active).
In the case of `CC1(C(=O)NS(=O)(=O)c2ccccc2)CCN1C(=O)C1CCCCC1` (centres undefined), the Potency is reported as “inactive”.
With `O=C1C=C(c2ccnc3cc(Cl)ccc23)C[C@@H](c2ccc3c(c2)OCO3)C1` the Potency was 16.4 µM (active).
In the case of `CCOc1ccc(NC(=O)c2ccc(CSc3nnnn3C)cc2)cc1`, the Potency is reported as “inactive”.
With `FC(F)(F)c1ccnc(Oc2ccc(C3=NCCS3)cc2)c1` the Potency was “inactive”.
In the case of `Cc1cc(C)cc(Oc2nc3c(C)cccn3c(=O)c2/C=C(\C#N)C(=O)NC2CCS(=O)(=O)C2)c1` (centres undefined), the Potency is reported as 13 µM (active).
With `NC(=NC(=O)c1ccccc1)N1CCOCC1` the Potency was “inactive”.
With `Cc1ccc(S(=O)(=O)N(C)C)cc1NC(=O)C1Cc2ccccc2CN1C(=O)c1ccco1` (centres undefined) the Potency was “inactive”.
In the case of `Cc1n[nH]c(=O)c2c(NC(=O)CSc3cc(Cl)ccc3Cl)oc(C)c12`, the Potency is reported as “inactive”.
With `CCc1ccc(N(CC(=O)NCc2cccnc2)S(=O)(=O)c2ccccc2)cc1` the Potency was “inactive”.
With `COCCn1c(SCC(=O)Nc2nc(C)cs2)nnc1C(C)C` the Potency was “inactive”.
With `CSc1nnc(-c2ccc(C(F)(F)F)cn2)o1` the Potency was “inactive”.
With `O=C(CSc1ncccn1)NCCc1ccccc1` the Potency was “inactive”.
For `Cc1n[nH]c(=O)c2c(NC(=O)COC(=O)c3ncc(Cl)c(Cl)c3Cl)oc(C)c12`, the Potency was “inactive”.
In the case of `COc1ccc(S(=O)(=O)N2CCN(CC(=O)N3c4ccccc4CC3C)CC2)cc1OC` (centres undefined), the Potency is reported as “inactive”.
In the case of `O=C(O)C1CCCN(CCC=C(c2ccccc2)c2ccccc2)C1` (centres undefined), the Potency is reported as “inactive”.
In the case of `CC(C)c1ccc(Nc2ncccc2C#N)cc1`, the Potency is reported as “inactive”.
With `CS(=O)(=O)c1ccc(C(=O)OCC(=O)NNC(=O)COc2ccc(Cl)cc2)cc1` the Potency was “inactive”.
In the case of `CCOC(=O)N1CCN(S(=O)(=O)c2ccc3c(c2)C(C)C(=O)N3)CC1` (centres undefined), the Potency is reported as “inactive”.
For `COC(=O)c1ccc(CSc2nc3cc(Cl)ccc3o2)cc1`, the Potency was “inactive”.
In the case of `CCCCN(CC)C(=O)C1CCCN(S(=O)(=O)c2cccc3nsnc23)C1` (centres undefined), the Potency is reported as 18.4 µM (active).
In the case of `Cn1c(C(=O)N2CCC(C(N)=O)CC2)cc2c(=O)n(C)c3ccccc3c21`, the Potency is reported as “inactive”.
For `CCC(=O)c1ccc(OCC(=O)OCC(=O)N2CCc3ccccc3C2)cc1`, the Potency was “inactive”.
For `COc1ccc(Cl)cc1C=CC=NNC(=O)c1ccncc1`, the Potency was “inactive”.
For `CC(=O)c1ccc(-c2nnc(CCC(=O)N(C)Cc3cnc4ccccn34)o2)s1`, the Potency was “inactive”.
In the case of `CCOc1ccc(N(CC(=O)NCc2ccc(OC)cc2)S(=O)(=O)c2c(C)noc2C)cc1`, the Potency is reported as “inactive”.
For `COc1ccc(CNC(=O)CN(Cc2ccc(Cl)cc2)S(C)(=O)=O)cc1`, the Potency was “inactive”.
In the case of `COc1cccc(NC(=O)Cc2ccc(C)cc2)c1`, the Potency is reported as “inactive”.
With `O=C(Cn1c(=O)sc2ccccc21)Nc1ccc2c(c1)OCCO2` the Potency was “inactive”.
In the case of `CCn1c(CNS(=O)(=O)c2ccc(Cl)cc2)n[nH]c1=S`, the Potency is reported as “inactive”.
In the case of `O/N=C(\c1ccc2c(c1)OCCO2)C1CCCCC1`, the Potency is reported as “inactive”.
In the case of `CCc1ccc(N(C(=O)c2csnn2)C(C(=O)NC2CCCCC2)c2ccncc2)cc1` (centres undefined), the Potency is reported as “inactive”.
For `COc1ccc(CCC(=O)OCC(=O)Nc2ccc(C)c(S(=O)(=O)N(C)C)c2)cc1`, the Potency was “inactive”.
In the case of `CCOC(=O)C1CCCN(C(=O)c2cncc(Br)c2)C1` (centres undefined), the Potency is reported as “inactive”.
For `C=CCn1c(CNS(=O)(=O)c2ccc(Br)cc2)nnc1SC`, the Potency was “inactive”.
In the case of `COc1cccc(NC(=O)NCCN2CCCCC2)c1`, the Potency is reported as “inactive”.
With `Cc1cc(C)cc(NC(=O)CCS(=O)(=O)c2cc3c4c(c2)CCN4C(=O)CC3)c1` the Potency was “inactive”.
In the case of `O=C(c1ccccc1)N1CCN(c2ccc([N+](=O)[O-])c(NCc3ccco3)c2)CC1`, the Potency is reported as 16.4 µM (active).
With `COC1=NC2=NCCN2C(OC)=N1` the Potency was “inactive”.
In the case of `O=C(CC1N=C2c3ccccc3N=C(SCc3cccc(Cl)c3)N2C1=O)NCc1ccc2c(c1)OCO2` (centres undefined), the Potency is reported as 20.6 µM (active).
In the case of `Cc1cc(-c2ccnc(-n3ncc(C(=O)NC(C)(C)CO)c3C3CC3)n2)c(C)s1`, the Potency is reported as 23.1 µM (active).
For `Nc1scc(-c2ccncc2)c1Cl`, the Potency was “inactive”.
With `COc1ccc(NC(=O)c2oc3ccc(S(=O)(=O)N4CCOCC4)cc3c2C)cc1` the Potency was 10.3 µM (active).
For `CC1(C)Cc2ccccc2-c2c[nH]c(=O)n21`, the Potency was “inactive”.
For `COC(=O)N1CCC[C@@]2(CCN(C(=O)NC(C)C)C2)C1`, the Potency was “inactive”.
In the case of `O=C(CCC(=O)c1cccs1)NCc1ccccc1`, the Potency is reported as “inactive”.
In the case of `Cc1nc(NC(CC(C)C)C(=O)O)c2nc(C)oc2n1` (centres undefined), the Potency is reported as “inactive”.
In the case of `CCOC(=O)c1c(C)oc2nc(C)nc(N3CCN(c4ccc(OC)cc4)CC3)c12`, the Potency is reported as 8.2 µM (active).
For `O=C(NCCC1=CCCCC1)c1ccc(Cl)c([N+](=O)[O-])c1`, the Potency was 16.4 µM (active).
In the case of `CCCC12CN3CC(CCC)(CN(C1)C3c1c[nH]c3ccc(OC)cc13)C2=O` (centres undefined), the Potency is reported as 10.3 µM (active).
